Pf Dd2 growth: blocks in vitro growth of P. falciparum Dd2; P. falciparum Dd2 growth, SYBR Green, 72 h; Potency, µM (doses to about 28.9 µM), without a hit: at the highest dose activity, negative = inhibition, most hits filed as inhibitors; 4.3% of 120,000 active; AID 1347417; active = well fitted inhibition curve with a large enough effect;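 also: plate controls were DMSO vehicle for no effect and reference drug for full effect; nearly all actives have a fitted effect of over 65% in size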
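Infected erythrocytes (Dd2, 0.3% parasitemia, 2.5% hematocrit final) are added to compound in RPMI-1640/Albumax II medium, grown 72 h at 37C in low oxygen, then lysed with saponin/Triton-X containing SYBR Green and read by fluorescence.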
Starred values were filed as active, the others as inactive; i = inactive; [ ] = another dose, or the depositor's remark. This excerpt belongs to a sample that is enriched for hits. Potency is read from the fitted curve at half-maximal effect.

SMILES	Pf Dd2 growth
Cc1nnsc1C(=O)N[C@H]1CCN(C(=O)c2cccn2C)[C@H](C(=O)N[C@H](Cc2ccccc2)C(N)=O)C1	-1%
CC(C)C[C@@H]1N[C@H](C(=O)N2CCC(NC(=O)c3ccccc3)CC2)Cc2c[nH]c3cccc1c23	10µM*
COCc1nc2nc(-c3ccccc3)c(Nc3ccc(F)c(OC)c3)cc2n1C	i
Cc1ccc(-n2c(C3CCN(C(=O)c4cc(C)cc(C)c4)CC3)n[nH]c2=O)cc1	i
O=C(O)C[C@@H]1CCN(C(=O)NC2CCCCC2)C[C@@H]1CCN1CCN(c2ccc(F)cc2)CC1	-14%
CCOC(=O)C1CCN(C(=O)Cc2ccc(N(Cc3ccccc3)C(=O)c3ccco3)cc2)CC1	1.4µM*
COCC1CN(C(C)=O)CC12CCN(Cc1ccc(OC)c(C)c1)CC2 (centres undefined)	i
COc1ccc(CN2CCCCCNC(=O)[C@@H]3CCC[C@@H]32)cc1Cn1ccnc1	8.9µM*
CSc1ccc(CCNC(=O)c2ccc3c(Cl)c4c(nc3c2)CCCC4)cc1	-16%
COCCOc1ccc(C(=O)N[C@@H]2CNCCC[C@H]2O)cc1	49%[44.1 µM]
O=C1OCCN1C1CCN([S+](=O)([O-])c2cccc(C(F)(F)F)c2)CC1	-17%
COCCN(Cc1cnn(-c2ccccc2C)c1)CC1CC1	7.1µM*
Cc1cnc(CC2CCN(C(=O)C3CCOC3)CC2)n1Cc1ccc(F)cc1 (centres undefined)	-3%
Cc1cc(Br)ccc1NC(=O)C1CCN(S(=O)(=O)c2ccc(Br)s2)CC1	-18%
O=C(Cc1ccccc1)N1CCC(Oc2cnc3c(ccn3-c3cncnc3)c2)CC1	13µM*
O=C(Nc1ccccc1)N1CC(Oc2ccc(-c3nc(-c4ccccc4)no3)cc2)C1	19%[5.79 µM]
Cc1cc2c(n1-c1ccc(C(=O)NCc3ccc(OC(C)C)cc3)cc1)CCCC2	-13%
CCc1ccc(-n2c(N3CCN(c4cccc(C)c4C)CC3)nc3ccccc3c2=O)cc1	11µM*
CN(C)c1nc2c(c(=O)[nH]1)CCN(C(=O)c1sccc1Cl)C2	1%
CC(C)c1noc(C2CCCN(Cc3ccccc3)CCC(=O)NCC2)n1 (centres undefined)	4.5µM*
COc1cccc(OCC2CN(Cc3cccc(C(F)(F)F)c3)C(=O)c3c(ccnc3-c3ccc(OCC(=O)O)cc3)O2)c1OC (centres undefined)	-24%
CCN1CCCN(S(=O)(=O)CC)CC12CCOCC2	-29%
Cc1ccncc1C(=O)N1CCC2(CC1)c1[nH]c3ccccc3c1CCN2C	i
N#Cc1nc(/C=C/c2ccc(F)cc2)oc1N1CCN(c2ccccc2)CC1	60%
CCN1C(=O)C2CC3(CCN(C(=O)Cc4ccccc4)CC3)CN2C1=O (centres undefined)	i
SMILES	Pf Dd2 growth
O=C1CC(c2ccccc2)N(C(=O)CNS(=O)(=O)c2ccc3c(c2)OCCO3)CCCCCN1 (centres undefined)	i
O=C(Cc1ccccc1F)Nc1ccc2c(N3CCCCC3)ncnc2c1	13µM*
c1ccc(-c2noc(CCNC3CCC4(CCNCC4)CC3)n2)nc1	-2%
O=c1[nH]c(C2CCCN(Cc3ccc(C(F)(F)F)cc3)C2)nn1-c1ccccc1 (centres undefined)	-20%
Cc1ccc(CN2CCc3nc(N4CCN(c5ccccc5F)CC4)ncc3C2)cc1C	-7%
CCCC(=O)Nc1ccc([C@H]2OCC(=O)N(CC(C)C)[C@@H]2CO)cc1	-3%[44.1 µM]
COc1ccc(N2CC(C(=O)N3CCC(C(=O)N4CCN(c5ncccn5)CC4)C3)NC2=O)cc1 (centres undefined)	-4%
O=S(=O)(c1cccc(F)c1)N1CCC(OC2CCN(Cc3ccccc3)CC2)CC1	2.8µM*
O=C(NC1CCC(O)CC1)c1ccc(-c2ncc3cnc(-c4ccccc4)cn23)cc1 (centres undefined)	-12%[44.1 µM]
CC(=O)c1cccc(NC(=O)Cn2c(-c3ccc(F)cc3)nc(C)c(CCO)c2=O)c1	-29%
COc1ccccc1Nc1ncc2c(n1)CN(C(=O)C1CCC(OC)CC1)CCN2 (centres undefined)	-13%[44.1 µM]
OCC1(c2nc(C3CCOCC3)nn2-c2cccc3c2CCC3)CC1	5%
Cc1nc2scc(CC(=O)N3CCCCC3)n2c(=O)c1-c1cc(C)n(-c2ccc(F)cc2)n1	i
Cc1ccc(NC(=O)N[C@H](Cc2ccccc2)C(=O)N2CCOCCNC(=O)CC2)cc1C	i
O=C(c1n[nH]c2ccccc12)N1CCC(c2nc(C3CCOCC3)no2)CC1	i
CC(=O)N1CCC(C(NC(=O)c2ccccc2)C(=O)NCc2ccco2)CC1 (centres undefined)	1%
CCOc1ccccc1C(=O)N1CCN(C(=O)c2nnn3c2COC(c2ccc(Cl)cc2)C3)CC1 (centres undefined)	-9%
COCC(=O)N[C@@H]1CN(C(=O)CCCc2ccccc2)CC[C@@H]1c1nc(C)no1	i[5.79 µM]
CNC(=O)[C@H]1C[C@H](Oc2ccccc2)CN1S(=O)(=O)c1cccc(OC)c1	12%
CC(CCc1ccccc1)NC(=O)Cn1ncc2c3ccccc3n(Cc3cccc(Cl)c3)c2c1=O (centres undefined)	-5%
NCc1ccc(-c2ccccn2)cc1	-18%[44.1 µM]
Cc1ccccc1CN1Cc2nc(-c3cnn(C)c3)ccc2OCC1=O	i
